Screens: PubChem BioAssay, several laboratories
RAM inhibit: inhibitors of the yeast RAM network, primary screen, dse1pr::URA3 reporter, 5-FOA selection; AID 868, 2007; hit rate 1.8% among 190,000; inhibition, % at 50 µM; S. cerevisiae dse1pr::URA3 reporter, 5-FOA growth OD615, 2 d; analog-sensitive cbk1-as2 kinase mutant strain;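 active = inhibition above a set limit, 3 SD over mean compound inhibition, cut at about 8.4% in these data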;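 also: 0% = DMSO-only wells with no growth and 100% = 10 µM 1-NA-PP1 full growth; inhibition rescues growth on 5-FOA so higher OD means more RAM inhibition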
CHOP inh: inhibitors of CHOP promoter induction, primary screen, cell-based, unfolded protein response, luciferase reporter | CHO-K1 CHOP-promoter luciferase, tunicamycin-induced, 15-18 h | inhibition, % at 10 µM | hit rate 3.8% among 220,000;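 active = compounds that reduced the stress-induced luciferase reporter signal by more than about 70% of percent inhibition, limit read from the data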;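 also: 0% = tunicamycin plus vehicle and 100% = wells without tunicamycin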
WT yeast gro inh: growth inhibition of WT strain, primary screen, mitochondrial fusion inhibitor project, WT and mutant strains, chemical genetic; mitochondrial fusion phenotypic screen; inhibition, % at 10 µM; hit rate 2.1% among 190,000; in the data active = inhibition above about 58%; tested in S. cerevisiae
L major viab: Leishmania major promastigote growth inhibition, primary screen. Leishmania major promastigotes, resazurin fluorescence viability. inhibition, % at 10 µM. hit rate 9% among 200,000; in the data active = inhibition above about 50%;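 also: promastigotes grown with compound for 44 hours at 28 °C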
Starred values were filed as active, the others as inactive; . = no result given. Shown are actives, neighbours in structure and some others; about 13% of the full set was active somewhere.

SMILES | RAM inhibit | CHOP inh | WT yeast gro inh | L major viab
Cc1cc(C(=O)NCC(=O)OC(C(=O)Nc2cc(C(F)(F)F)ccc2Cl)c2ccccc2)ccc1[N+](=O)[O-] (configuration not stated) | 7 | 82* | 49 | 39
O=[N+]([O-])c1cc(S(=O)(=O)N2CCCCCC2)ccc1Cl | 6 | -50 | -3 | 27
CCc1ccc(S(=O)(=O)c2ccc(-n3nc(C)cc3N)cc2)cc1 | 2 | 21 | -11 | -4
COc1cc2c(C#N)c(N3CCN(C)CC3)nc(N)c2c(N)n1 | 1 | 19 | 23 | 100*
CCOc1ccccc1NC(=O)c1cccc(S(=O)(=O)N(Cc2ccccc2)c2ccccc2OC)c1 | 6 | 0 | 2 | 86*
OCC1(CC2CCCCO2)CCN(C/C=C/c2ccccc2)CC1 (configuration not stated) | 2 | 12 | 12 | 89*
CCc1ccc(C(=O)CSc2nc(C)cc(=O)[nH]2)cc1 | 1 | -14 | 18 | -8
O=C(CSc1ncccn1)N/N=C/c1ccccc1[N+](=O)[O-] | 2 | 35 | -3 | -4
CN(C(=O)COC(=O)c1ccccc1Nc1ccccc1)C1CCS(=O)(=O)C1 (configuration not stated) | 0 | 16 | 16 | 0
Cc1ccc(SC(C)C(=O)Nc2cccnc2)cc1 (configuration not stated) | 2 | 8 | 11 | -3
CC(C)CCn1c(-c2nonc2N)nc2ccccc21 | 10* | 59 | 1 | -3
CON/C=C(\C=Nc1ccc(Cl)cc1)c1ncc(C(F)(F)F)cc1Cl | 11* | 5 | 29 | -2
Cc1ccc(S(=O)(=O)N2CCN(C(=O)c3cccs3)CC2)c(C)c1 | 0 | 31 | -34 | 1
CCn1cc([N+](=O)[O-])c(C(=O)N2N=C(c3ccc4ccccc4c3)CC2c2ccccc2O)n1 (configuration not stated) | 2 | 39 | 10 | 31
COc1ccc(NC(C)=O)cc1S(=O)(=O)Nc1ccc2c(c1)OCCO2 | 1 | 10 | 0 | -2
Cc1ccc(SCc2nc(-c3ccccc3)no2)cc1 | 2 | 53 | 5 | 3
c1ccc2cc(CSCc3nc4ccccc4[nH]3)ccc2c1 | 3 | 16 | 74* | 19
Cc1cc(Cl)ccc1NC(=S)NCc1cccs1 | 0 | 16 | 12 | 77*
O=S(=O)(NCC(c1ccco1)N1CCN(c2ccc(F)cc2)CC1)c1ccc(F)cc1 (configuration not stated) | 2 | 68 | -5 | 75*
CCOC(=O)[C@@H]1C(c2c(OC)cc(OC)cc2OC)=NO[C@@H]1C(=O)OCC | 2 | 24 | -3 | -3
O=C(Nc1cccc(S(=O)(=O)N2CCCCC2)c1)c1ccccc1NS(=O)(=O)c1ccc(F)cc1 | 3 | 63 | 4 | -4
Cc1nc(C)c(C(=O)NNC(=O)Nc2ccc(Cl)cc2)s1 | . | 6 | . | .
Cc1c(C(=O)Oc2cccc3ccccc23)cnn1-c1ccccc1 | 8.6* | 41 | . | 7
Fc1ccccc1-c1ccc(/C=N/Nc2nc3ccccc3[nH]2)o1 | 3 | 13 | 85 | 97*
Cc1ccccc1NC(=S)NC1CC2CCC(C1)N2Cc1ccco1 (configuration not stated) | 2 | -14 | 9 | 60*
SMILES | RAM inhibit | CHOP inh | WT yeast gro inh | L major viab
COc1ccc(-c2cnnn2-c2ccc(NC(=O)c3ccc(S(=O)(=O)N4CCCCC4)cc3)cc2)cc1OC | 4 | 78* | -8 | 96*
Cc1ccc(C2=NC(=O)/C(=C/c3cc(O)c(O)c(Br)c3)S2)cc1 | 6 | 72* | 38 | -4
Cc1c(C(=O)NN2CCOCC2)oc2c1ccc1ccccc12 | -1 | 35 | 11 | 19
COc1ccccc1NC(=O)c1nnn(CC(=O)Nc2cccc(SC)c2)c1N | 5 | 70* | 12 | 2
CC(C)C[C@H](NC(=O)N1CCCCCC1)C(=O)O | . | -14 | . | .
CC(C)C(=O)NC(=S)Nc1ccc(S(=O)(=O)N(C)Cc2ccccc2)cc1 | 7 | 62 | 59* | 38
CN(C)c1cccc(C(=O)OCc2cc(=O)oc3cc(O)ccc23)c1 | 0 | 90* | 34 | -6
CCn1c(SCC(=O)NC2CCS(=O)(=O)C2)nnc1-c1ccccc1 (configuration not stated) | 2 | 5 | 11 | -2
COC(=O)c1c(-c2cccc(C)c2)csc1NC(=O)C1CCCO1 (configuration not stated) | 5 | 17 | 10 | 2
CCOC(=O)CNC=C(C(=O)OCC)C(=O)OCC | 0 | -15 | 18 | -6
Cn1c(N/N=C/c2c[nH]c3ccccc23)nc2ccccc21 | 0 | 15 | -1 | 101*
O=c1c2ccccc2nc(/C=C/c2ccc([N+](=O)[O-])o2)n1CCCO | 1 | -21 | 65* | 101*
CN(C)c1ccc(C2CNC(c3ccc(Cl)c([N+](=O)[O-])c3)c3[nH]c4ccccc4c32)cc1 (configuration not stated) | . | 57 | . | .
O=C(COc1cccnc1[N+](=O)[O-])NCCc1ccc(F)cc1 | 4 | 11 | 10 | 2
O=C(CCN1CCCCC1)c1ccccc1 | 2 | -11 | -13 | 74*
CCc1c(C(=O)Nc2ncn(Cc3cccc(C)c3)n2)csc1C | 2 | 19 | -27 | -5
CCOC(=O)C1=C(c2ccccc2)N=c2s/c(=C\c3cccc(O)c3)c(=O)n2C1c1cccs1 (configuration not stated) | 8 | 90* | 13 | 89*
O=C(Cn1cnc2c(nnn2Cc2ccc(F)cc2)c1=O)Nc1ccccc1 | . | 13 | . | .
Cn1c(N)c(C(=O)COC(=O)C2=NNC(=O)CC2)c(=O)n(C)c1=O | . | 5 | . | .
COC(=O)c1c(C)oc2ccc(N(C(=O)c3ccncc3)S(=O)(=O)c3ccc(C)cc3)cc12 | 4 | 0 | 5 | 12
CC(C)CNC(=O)C1CCN(Cc2ccc(OCc3ccccc3)cc2)CC1 | 1 | -7 | 26 | 32
Cc1ccc(-n2nc3c(c2NC(=O)/C=C\c2ccc4c(c2)OCO4)CSC3)c(C)c1 | 3 | 24 | 36 | 99*
CC1=C/C(=N\NC(=O)c2ccccc2)CC1 | 2 | -6 | -26 | -3
Brc1ccc(OCc2ccccc2)c(CNCC2CCCO2)c1 (configuration not stated) | 0 | 18 | 17 | 39
CCCCCCNC(=O)N[C@H](C(=O)NCCC[C@H]1CN2C(=NC[C@H]2C)N1CCC(c1ccccc1)c1ccccc1)C(C)O (some centres not stated) | . | -48 | . | .
SMILES | RAM inhibit | CHOP inh | WT yeast gro inh | L major viab
O=C(CSc1nc2ccccc2[nH]1)N1CCN(S(=O)(=O)c2ccc(Cl)cc2)CC1 | 0 | 9 | -5 | 64*
COc1cc2c(cc1OC)N1C(=O)CC(OCC(=O)O)C3C4CC5(CCN5C(=O)C4=O)C2C31 (configuration not stated) | 1 | 9 | 5 | -5
Cc1cccc(-n2c(SCC(=O)NCc3ccco3)nc3ccccc3c2=O)c1 | 2 | 18 | -7 | 47
CCOc1ccc(Cl)cc1CNCCNCCO | 1 | 18 | -13 | 19
CCc1ccc(OCC(=O)N/N=C/c2cc([N+](=O)[O-])ccc2N2CCCCCC2)cc1 | 4 | 14 | 12 | 100*
N=C(N=C(N)N)N1CCc2ccccc21 | 4 | 12 | -17 | -3
Cn1c(=O)c2c(ncn2CC(=O)N/N=C/c2c[nH]c3ccccc23)n(C)c1=O | . | 12 | . | .
CCOC(=O)CN1C=C(c2ccc3ccccc3n2)C(C[N+](=O)[O-])c2ccccc21 (configuration not stated) | 0 | 19 | 50 | 99*
O=C(CSc1nnc(COc2ccccc2F)n1-c1ccccc1)NC1CCS(=O)(=O)C1 (configuration not stated) | 0 | 31 | -4 | 70*
O=S1(=O)CC/C(=N/Nc2ccc(C(F)(F)F)cn2)c2cc(F)ccc21 | 5 | 95* | 6 | 1
